# According to ChEMBL document CHEMBL3988442, “University of Dundee, Small-Polar-MMV Screening Library” (2021):
# How the values were obtained:
# [1] = target: T1, Aspartate--tRNA(Asp/Asn) ligase (Mycobacterium tuberculosis (strain ATCC 25618 / H37Rv)) (UniProt P9WFW3); experiment: Assay for Asp RNA synthetase-1 from Mycobacterium tuberculosis; format: functional; design: scale not given: direction of the effect not stated beside the values; details: 30 µM; also: in the data most compounds retested in dose-response had high values
# T1 sequence (whole entry): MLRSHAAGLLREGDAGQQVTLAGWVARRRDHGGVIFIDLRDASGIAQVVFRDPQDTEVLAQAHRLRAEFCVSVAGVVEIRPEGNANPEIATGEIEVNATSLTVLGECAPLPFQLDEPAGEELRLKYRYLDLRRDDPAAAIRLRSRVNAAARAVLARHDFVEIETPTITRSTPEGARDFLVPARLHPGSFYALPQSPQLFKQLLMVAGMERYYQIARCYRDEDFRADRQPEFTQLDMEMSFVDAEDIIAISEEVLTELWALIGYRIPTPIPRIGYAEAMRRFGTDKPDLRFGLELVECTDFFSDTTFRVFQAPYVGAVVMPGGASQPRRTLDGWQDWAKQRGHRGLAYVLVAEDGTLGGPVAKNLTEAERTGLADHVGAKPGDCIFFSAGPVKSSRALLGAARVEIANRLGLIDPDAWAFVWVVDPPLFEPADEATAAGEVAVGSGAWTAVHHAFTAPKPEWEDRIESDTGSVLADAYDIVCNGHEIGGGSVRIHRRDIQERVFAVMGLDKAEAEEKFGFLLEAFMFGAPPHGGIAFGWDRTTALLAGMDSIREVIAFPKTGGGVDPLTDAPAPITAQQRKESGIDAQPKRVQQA
# [2] = target: Shiga toxin 2 (Escherichia coli O157:H7) (UniProt P09385+P09386); experiment: E. coli 0.157:H7 Shiga Toxin SOP - stx2 screening assay; format: functional; design: scale not given: direction of the effect not stated beside the values; details: 30 µM
Structure (SMILES),Percent Effect [1],Percent Effect [2]
Cc1n[nH]c(C2CN(C(=O)c3ccnc(C4CC4)n3)CCO2)n1 (centres undefined),1.3%,28.6%
Cn1nc2c(cc1=O)CN(CC(=O)Nc1ccc(Cl)cn1)CC2,48.3%,-4.57%
Cc1ccc(-c2noc(CN3CCOC(CN(C)C)C3)n2)cc1F (centres undefined),3.61%,24.6%
CN1CC(=O)N(c2cccc(F)c2)CC12CCN(Cc1cccnc1)C2 (centres undefined),2.03%,-14.7%
Cc1ccc(NC(C)C(=O)NCc2cccs2)cc1C (centres undefined),3.13%,-30.8%
O=C(c1cscn1)N1CC[C@]2(C[C@@H](OCCN3CCCC3)CO2)C1,-3.81%,-17.4%
CC(=O)N1[C@@H](C(=O)NCC2CC2)C[C@@H]2CN(Cc3ccco3)C[C@@H]21,0.523%,-11.8%
COc1ccc(CNC(=O)N2CCC(Cc3cnn(C)c3)C2)cc1C (centres undefined),-2.9%,18%
CC(C)C(C)NC(=O)Nc1ccccc1CN1CCOCC1 (centres undefined),3.91%,9.92%
O=C(Cn1cnc(-c2ccccc2)cc1=O)Nc1ccncc1,-2.03%,-36.3%
Cc1ccc(C)c(NC(=O)c2n[nH]c(-n3cnnc3)n2)c1,-4.33%,-11.6%
CNc1cc(C2CCCN2C(=O)c2ccc3oc(=O)n(C)c3c2)ccn1 (centres undefined),4.04%,7%
COc1ccc(-c2nccnc2C2CCN(C(C)=O)CC2)cc1,0.0149%,12%
CCN(CC)Cc1cn2c(n1)CN(C(=O)c1cc(C)on1)CC2,3.22%,2.01%
O=C(COC(=O)Cc1cccs1)NCc1cccc(NC(=O)C2CC2)c1,-1.66%,28%
c1ccc(-c2noc3c2CN(CC2CC2)CC3)cc1,4.77%,-9.68%
Cn1nc(C2CCCN(C(=O)Cc3ccsc3)C2)c2nccnc21 (centres undefined),-0.402%,7.06%
CN(C)C(=O)COCc1cncc2c1CCN(Cc1nccn1C)C2,10.5%,-47.9%
CCc1nc(C2CCCN(C(=O)c3cn(C)nc3C)C2)no1 (centres undefined),-7.17%,-20.7%
c1csc(-c2nc(CNC3CCc4ncnn4C3)cs2)c1 (centres undefined),-3.43%,-12.9%
CC(=O)N1CCN(c2ccc3ccc(C(=O)NC4CCCC4)cn23)CC1,-0.91%,-45%
CCn1c(CN(C)C)nnc1C1CCN(c2ccnc(C)c2)CC1,4.18%,-16.1%
CC(C)NC(=O)N1CCN(S(=O)(=O)C2CC2)CC2(CNC(=O)C2)C1 (centres undefined),-2.4%,-12.6%
O=C(NC1(c2cccc(F)c2)CCOCC1)c1ccoc1,2.05%,-19.4%
O=C(NCCCN1CCCCC1)c1ccc(-n2ccc3ccccc32)s1,5.58%,-90%
CC(=O)N1CCN(C(=O)C(C)n2cncn2)CC1 (centres undefined),-4.44%,1.67%

Structure (SMILES),Percent Effect [1],Percent Effect [2]
COc1c(CNCc2ccc(C(=O)NC3CC3)cc2)c(C)nn1C,-3.68%,-14.2%
CN(C)C(=O)N1C[C@H]2CN(Cc3cccc(F)c3)C(=O)[C@H]2C1,-2.95%,-2.65%
Cn1ncc2c(=O)[nH]c(N3CCN(C(=O)c4ccsc4)CC3)nc21,1.3%,13.3%
Cn1cnnc1C1CCCN(C(=O)NCc2cc[nH]n2)C1 (centres undefined),4.95%,12.3%
O=C(c1ccco1)N1CCOCC2(CCN(C3CCOCC3)C2)C1 (centres undefined),8.62%,-31.1%
Cc1nnc(NC(=O)CN2CCCC(Cn3cncn3)C2)s1 (centres undefined),2.66%,-3.39%
C[C@@H]1CN(C(=O)c2ccsc2)C[C@]12CCN(c1ccsc1)C2=O,-1.75%,1.46%
CCS(=O)(=O)N1CCc2ccc(NC(=O)Nc3ccc(F)cc3F)cc21,1.65%,-10.5%
Cn1cc(CN2CCCn3cnc(COCC4CC4)c3C2)cn1,1.66%,-1.47%
Cn1cc(C2CCCN2C(=O)c2ccc(Br)o2)cn1 (centres undefined),-1.8%,28.5%
CC(=O)N(Cc1noc(C)n1)C1CCN(CCOc2ccccc2)C1 (centres undefined),2.87%,-29.9%
O=c1cc2c(nn1CN1CCN(c3cccc(Cl)c3)CC1)CCC2,-1.19%,-4.9%
O=C(NCCCn1cncn1)NCC(c1ccco1)N1CCCCC1 (centres undefined),7.12%,18.2%
COc1cccc(CN2CCC3(CCN(C(=O)[C@H]4CCCO4)CC3)C2)c1,2.09%,-47.5%
O=C(c1ccccn1)N1C[C@@H]2CC[C@H](C1)N(C(=O)CCc1cccs1)C2,12%,-22%
Cc1ccsc1CN(Cc1ccccn1)CC(C)C,-2.01%,-3.58%
CC(C)(C)c1ncc(C(=O)NCCNC(=O)c2ccccc2)s1,1.94%,36.9%
c1cnc(N2CCCC(NCc3cccc4c3OCCO4)C2)nc1 (centres undefined),-1.35%,4.24%
Cc1cccc(CCC(=O)N2CCCC(c3cc(C(N)=O)[nH]n3)C2)c1 (centres undefined),-0.161%,-10.2%
Cc1nc(CN2CCCC2c2c(C)nn(C)c2Cl)no1 (centres undefined),-3.26%,18.6%
Nc1nc(CN2CCOC(Cn3cncn3)C2)nc2ccccc12 (centres undefined),-1.84%,5.62%
Cc1ccsc1CN(C)C(=O)Cn1nc(-c2ccc(F)cc2)oc1=O,10.3%,-7.45%
Cc1ccc(-c2cc(CN3CCCC(Cn4cncn4)C3)on2)cc1 (centres undefined),2.71%,-31.3%
Cn1ncc2c1C(COCC1CC1)CN(Cc1nccs1)C2 (centres undefined),11.3%,-37.3%
OC(CN1CCOCC1)c1ccc(OC(F)(F)F)cc1 (centres undefined),-1.62%,13.6%
NC(=O)COc1cccc(C(=O)Nc2cnc3n2CCCC3)c1,-0.557%,-2.86%
